# Measured values as given in PubChem BioAssay (Tox21).
# Where “and” joins values, the source holds several entries; their conditions need not be identical. Identical values can stand only once. Inconclusive results are not listed. Entries that show only a call come without a potency. Where a structure was tested more than once in an assay, its records may differ in their call. Calls of active or inactive are those of the source. Unless noted, the call rests on the fitted dose curve; in most records, active means well fitted curve in the direction sought with a large enough effect in the repeat runs; inconclusive means weak or mixed curves; inactive means no such curve, though single readings can be large; an effect the other way counts as inactive or inconclusive.
# Key:
# [1] = biological target: Progesterone receptor (Homo sapiens) (UniProt P06401); experiment: qHTS assay to identify small molecule agonists of the progesterone receptor (PR) signaling pathway (AID 1346784; calls by dose curve; further: nearly all actives have a fitted effect of over 30% in size; further: potency means the concentration at half of the fitted maximal effect)
# Chain of Progesterone receptor (Homo sapiens) (P06401 whole entry, looked up): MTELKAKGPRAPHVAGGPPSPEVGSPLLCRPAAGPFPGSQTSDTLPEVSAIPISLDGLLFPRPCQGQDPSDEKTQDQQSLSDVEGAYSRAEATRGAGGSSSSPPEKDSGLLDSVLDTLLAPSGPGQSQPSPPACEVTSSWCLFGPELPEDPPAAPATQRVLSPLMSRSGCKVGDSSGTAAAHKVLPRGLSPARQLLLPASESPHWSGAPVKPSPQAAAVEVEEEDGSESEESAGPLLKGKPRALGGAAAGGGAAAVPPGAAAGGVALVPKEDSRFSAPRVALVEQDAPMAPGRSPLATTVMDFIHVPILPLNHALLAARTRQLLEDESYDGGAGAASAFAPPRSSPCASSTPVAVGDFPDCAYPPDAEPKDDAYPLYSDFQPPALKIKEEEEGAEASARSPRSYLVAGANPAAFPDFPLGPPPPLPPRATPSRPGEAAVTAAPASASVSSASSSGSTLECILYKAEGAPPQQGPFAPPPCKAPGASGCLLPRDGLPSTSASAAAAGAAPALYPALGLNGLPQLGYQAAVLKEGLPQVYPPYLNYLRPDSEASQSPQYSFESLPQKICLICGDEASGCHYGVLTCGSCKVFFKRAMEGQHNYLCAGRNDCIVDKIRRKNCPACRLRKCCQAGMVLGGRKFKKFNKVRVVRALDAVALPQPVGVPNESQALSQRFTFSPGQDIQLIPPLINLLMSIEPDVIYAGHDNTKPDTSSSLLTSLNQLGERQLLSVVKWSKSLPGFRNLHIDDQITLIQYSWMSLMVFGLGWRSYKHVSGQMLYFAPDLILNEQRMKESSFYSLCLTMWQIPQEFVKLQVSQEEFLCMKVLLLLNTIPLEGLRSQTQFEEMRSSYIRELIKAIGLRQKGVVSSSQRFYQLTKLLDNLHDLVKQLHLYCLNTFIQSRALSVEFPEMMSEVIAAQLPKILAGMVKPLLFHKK
# Procedure, shortened: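 Beta-lactamase reporter read-out: after 16 hr compound treatment at 37C and a further 2 hr at room temperature with LiveBLAzer B/G FRET substrate, fluorescence was measured in PR-UAS-bla HEK 293T cells grown in 2% charcoal-stripped serum.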
# [2] = biological target: Progesterone receptor (Homo sapiens) (UniProt P06401); experiment: qHTS assay to identify small molecule antagonists of the progesterone receptor (PR) signaling pathway (AID 1346795; active means well fitted inhibition curve with a large enough effect in the signal ratio in the repeat runs, not every such curve was filed as active; the % refers to the signal ratio; further: potency means the concentration at half of the fitted maximal effect)
# Procedure, shortened: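 Read-out is fluorescence from the LiveBLAzer B/G FRET substrate, cleaved by a UAS-controlled beta-lactamase in PR-UAS-bla HEK293T cells after 16 hr exposure to compound plus 1 nM promegestone (final), followed by 2 hr at room temperature.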
# [3] = qHTS assay to identify small molecule antagonists of the progesterone receptor (PR) signaling pathway - cell viability counter screen (AID 1346798); further: nearly all actives have a fitted effect of over 50% in size; further: potency means the concentration at half of the fitted maximal effect
# Procedure, shortened: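 HEK293T PR-UAS-bla, 2% charcoal-stripped FBS; 4 hr pre-plate; cpd + R5020, 16 h 37C; LiveBLAzer read first; then CellTiter-Glo 30 min RT, luminescence.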
# [4] = qHTS assay to identify small molecule agonists of the progesterone receptor (PR) signaling pathway - cell viability counter screen (AID 1346799; calls by dose curve; further: nearly all actives have a fitted effect of over 45% in size; further: potency means the concentration at half of the fitted maximal effect)
# Procedure, shortened: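 Luminescence from CellTiter-Glo, added after the beta-lactamase FRET read in the same wells, gave cytotoxicity in PR-UAS-bla HEK293T cells treated with compounds for 16 hr at 37C.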
# [5] = qHTS assay to identify small molecule antagonists of the TGF-beta/Smad signaling pathway - cell viability counter screen (AID 1346824); further: nearly all actives have a fitted effect of over 50% in size; further: potency means the concentration at half of the fitted maximal effect
# Procedure, shortened: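 Cytotoxicity counter-screen run in the same wells as the beta-lactamase Smad reporter read: CellTiter-Glo luminescence after 30 min at room temperature. HEK 293T SBE-bla cells had 5 hr compound exposure at 37 C with TGF-beta1 (0.25 ng/mL stock).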
# [6] = qHTS assay to identify small molecule agonists of the TGF-beta/Smad signaling pathway - cell viability counter screen (AID 1346829); further: nearly all actives have a fitted effect of over 45% in size; further: potency means the concentration at half of the fitted maximal effect
# Procedure, shortened: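 Compound-treated SBE-bla HEK 293T cells (5 hr, 37 C) were assessed for viability with CellTiter-Glo in parallel with the reporter read.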
# [7] = qHTS assay to identify small molecule agonists of the TGF-beta/Smad signaling pathway (AID 1346859; active means well fitted activation curve with a large enough effect in the signal ratio in the repeat runs, not every such curve was filed as active; the % refers to the signal ratio; further: series mostly up to about 77 µM)
# Procedure, shortened: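 SBE-bla HEK 293T, 4,000 cells/well, plated o/n; cpd in DMSO, 5 hr, 37 C/5% CO2; B/G FRET substrate 2 hr RT; ex 405, em 460/530 nm.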
# [8] = biological target: Thyrotropin-releasing hormone receptor (Homo sapiens) (UniProt P34981); experiment: qHTS assay to identify small molecule antagonists of the thyrotropin-releasing hormone receptor (TRHR) signaling pathway (AID 1346877; active means well fitted inhibition curve with a large enough effect in the repeat runs, not every such curve was filed as active; further: series mostly up to about 51 µM)
# Chain of Thyrotropin-releasing hormone receptor (Homo sapiens) (P34981 whole entry, looked up): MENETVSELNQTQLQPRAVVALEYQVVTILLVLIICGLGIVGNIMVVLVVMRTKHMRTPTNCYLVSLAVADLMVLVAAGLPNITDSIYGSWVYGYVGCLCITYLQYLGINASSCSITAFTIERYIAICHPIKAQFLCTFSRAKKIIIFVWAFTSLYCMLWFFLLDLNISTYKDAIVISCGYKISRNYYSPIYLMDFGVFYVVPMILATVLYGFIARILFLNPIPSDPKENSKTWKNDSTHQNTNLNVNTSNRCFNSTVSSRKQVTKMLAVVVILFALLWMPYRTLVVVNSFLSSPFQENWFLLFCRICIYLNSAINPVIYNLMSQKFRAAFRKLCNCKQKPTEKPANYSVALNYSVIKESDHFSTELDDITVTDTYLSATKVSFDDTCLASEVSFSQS
# Procedure, shortened: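 Antagonism is measured as suppression of the calcium response to 1 nM TRH in TRHR-HEK293 cells that have been dye-loaded for 2 h at 37 °C after overnight plating. Each compound is tested at 15 concentrations in triplicate.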
# [9] = biological target: Thyrotropin-releasing hormone receptor (Homo sapiens) (UniProt P34981); experiment: qHTS assay to identify small molecule agonists of the thyrotropin-releasing hormone receptor (TRHR) signaling pathway (AID 1346891; calls by dose curve; further: series mostly up to about 58 µM)
# Procedure, shortened: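 Intracellular calcium rise, read as fluorescence every second for 3 min, served as the agonist signal in dye-loaded HEK293 cells expressing TRHR; each compound ran at 15 concentrations in triplicate.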
# [10] = Human pregnane X receptor (PXR) small molecule agonists, qHTS cell viability counter screen (AID 1346977); further: nearly all actives have a fitted effect of over 50% in size; further: potency means the concentration at half of the fitted maximal effect
# Procedure, shortened: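 PXR-Luc HepG2, 2,000 cells/well, 5% charcoal-stripped FBS; 5hr settle; cpd 24hr, 37C/5% CO2; CellTiter-Fluor at 23hr, read 1hr later (fluorescence).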
Structure (SMILES),Potency [1],Potency [2],Potency [3],Potency [4],Potency [5],Potency [6],outcome [7],Potency [8],Potency [9],Potency [10]
COc1cccc(O)c1O,inactive,inactive,inactive,inactive,inactive,inactive,inactive,inactive,inactive,–
NC(=O)c1cccnc1,inactive,inactive,inactive,inactive,inactive,inactive,inactive,–,–,–
NS(=O)(=O)O,inactive,inactive,inactive,inactive,inactive,inactive,inactive,–,–,–
CCCCNC(=O)NS(=O)(=O)c1ccc(C)cc1,inactive,inactive,inactive,inactive,inactive,inactive,inactive,inactive,inactive,–
O=C1NS(=O)(=O)c2ccccc21,inactive,inactive,inactive,inactive,inactive,inactive,inactive,inactive,inactive,–
NC1CCCCC1,inactive,inactive,inactive,inactive,inactive,inactive,inactive,inactive,inactive,–
O=C(O)c1ccccc1,inactive and 596 nM (active),inactive,inactive,inactive,inactive,inactive,inactive,–,–,–
Cc1ncc([N+](=O)[O-])n1CCO,inactive,inactive,inactive,inactive,inactive,inactive,inactive,inactive,inactive,–
CS(=O)(=O)OCCCCOS(C)(=O)=O,inactive,inactive,inactive,inactive,inactive,inactive,inactive,inactive,inactive,–
CCCCC(CC)C(=O)O (stereo not given),inactive,inactive,inactive,inactive,inactive,inactive,inactive,–,–,–
NS(=O)(=O)c1cc2c(cc1Cl)NCNS2(=O)=O,inactive,inactive,inactive,inactive,inactive,inactive,inactive,inactive,inactive,–
CN(C)CCOC(c1ccccc1)c1ccccc1,inactive,inactive,inactive,inactive,inactive,inactive,inactive,inactive,inactive,–
NC(CO)(CO)CO,inactive,inactive,inactive,inactive,inactive,inactive,inactive,inactive,inactive,–
Cc1cc(C)nc(NS(=O)(=O)c2ccc(N)cc2)n1,inactive,inactive,inactive,inactive,inactive,inactive,inactive,inactive,inactive,–
Cc1cccc(C)c1,inactive,inactive,inactive,inactive,inactive,inactive,inactive,inactive,inactive,–
Nc1ccc(S(N)(=O)=O)cc1,inactive,inactive,inactive,inactive,inactive,inactive,inactive,inactive,inactive,–
Cc1c(C(=O)O)c(O)cc2c1C(=O)c1c(O)c([C@@H]3O[C@H](CO)[C@@H](O)[C@H](O)[C@H]3O)c(O)c(O)c1C2=O,inactive,inactive,inactive,inactive,inactive,inactive,inactive,inactive,inactive,–
CCCC[P+](CCCC)(CCCC)CCCC,inactive,inactive,inactive,inactive,inactive,inactive,–,–,–,–
CC(C)NCC(O)c1ccc(O)c(O)c1 (stereo not given),inactive,inactive,inactive,inactive,inactive,inactive,inactive,inactive,inactive,–
CC(=O)Nc1c(I)c(NC(C)=O)c(I)c(C(=O)O)c1I,inactive,inactive,inactive,inactive,inactive,inactive,inactive,–,–,–
CC(C)C(=O)Nc1ccc([N+](=O)[O-])c(C(F)(F)F)c1,inactive,25 µM (active),inactive,inactive,inactive,inactive,inactive,inactive,inactive,–

Structure (SMILES),Potency [1],Potency [2],Potency [3],Potency [4],Potency [5],Potency [6],outcome [7],Potency [8],Potency [9],Potency [10]
Cc1cn([C@H]2C=C[C@@H](CO)O2)c(=O)[nH]c1=O,inactive,inactive,inactive,inactive,inactive,inactive,inactive,–,–,–
CCCCCCCCCCCCCCCC[N+](C)(C)Cc1ccccc1,inactive,inactive,24.8 µM (active),10 µM (active) and 12.4 µM (active) and 6.68 µM (active),56.7 µM (active) and 49.8 µM (active),45 µM (active) and 39.6 µM (active) and 19 µM (active),inactive,inactive,inactive,–
CCCCC1(COC(=O)CCC(=O)O)C(=O)N(c2ccccc2)N(c2ccccc2)C1=O,inactive,inactive,inactive,inactive,inactive,inactive,inactive,inactive,inactive,–
Cn1c(=O)c2c(ncn2C)n(C)c1=O,inactive,inactive,inactive,inactive,inactive,inactive,inactive,–,–,–
CC1(C)S[C@@H]2[C@H](NC(=O)[C@H](N)c3ccccc3)C(=O)N2[C@H]1C(=O)O,inactive,inactive,inactive,inactive,inactive,inactive,inactive,–,–,–
C=C(C)C(=O)OCC(C)O (stereo not given),inactive,inactive,inactive,inactive,inactive,inactive,inactive,–,–,–
CCCCCCCC(=O)OCC(COC(=O)CCCCCCC)OC(=O)CCCCCCC,inactive,inactive,inactive,inactive,inactive,inactive,inactive,inactive,inactive,–
CC(=O)C(=O)O,inactive,inactive,inactive,inactive and 34.4 µM (active),inactive,inactive,inactive,–,–,–
COc1ccc(CN(CCN(C)C)c2ccccn2)cc1,inactive,inactive,inactive,42.8 µM (active) and 28.2 µM (active) and inactive,inactive,inactive,inactive,inactive,inactive,inactive
OC[C@H]1O[C@H](O[C@]2(CCl)O[C@H](CCl)[C@@H](O)[C@@H]2O)[C@H](O)[C@@H](O)[C@H]1Cl,inactive,inactive,inactive,inactive,inactive,inactive,inactive,inactive,inactive,inactive
O=S1(=O)OC(c2ccc(O)cc2)(c2ccc(O)cc2)c2ccccc21,inactive,inactive,inactive,inactive,inactive,inactive,inactive,inactive,inactive,24.3 µM (active) and 30.6 µM (active) and 9.44 µM (active)
CNNCc1ccc(C(=O)NC(C)C)cc1,inactive,inactive,inactive,inactive,inactive,inactive,inactive,inactive,inactive,inactive
O=C1c2c(O)cccc2Cc2cccc(O)c21,inactive,inactive,inactive,inactive,inactive,inactive,inactive,–,–,inactive
Cc1ncc([N+](=O)[O-])n1C,inactive,inactive,inactive,inactive,inactive,inactive,inactive,inactive,inactive,inactive
CN(C)CCOC(C)(c1ccccc1)c1ccccn1 (stereo not given),inactive,inactive,inactive,inactive,inactive,inactive,inactive,–,–,inactive
Nc1c(N=Nc2ccc(-c3ccc(N=Nc4cc(S(=O)(=O)O)c5ccccc5c4N)cc3)cc2)cc(S(=O)(=O)O)c2ccccc12,inactive,inactive,inactive,inactive,inactive,inactive,inactive,–,–,8.63 µM (active)
Cc1ccc(S(=O)(=O)O)cc1,inactive,inactive,inactive,inactive,inactive,inactive,inactive,–,–,inactive
C=CCc1ccc(O)c(OC)c1,inactive,inactive,inactive,inactive,inactive,inactive,inactive,inactive,inactive,inactive
C[C@](N)(Cc1ccc(O)c(O)c1)C(=O)O,inactive,inactive,inactive,inactive,inactive,inactive,inactive,inactive,inactive,inactive
CCCc1cc(=O)[nH]c(=S)[nH]1,inactive,inactive,inactive,inactive,inactive,inactive,inactive,inactive,inactive,inactive
